Each structure is given as a SMILES string. Values without a mark were called inactive. Inconclusive results are not listed. Activity calls are given as the source filed them. Unless noted, the call rests on the fitted dose curve; in most records, active means well fitted curve in the direction sought with a large enough effect in the repeat runs; inconclusive means weak or mixed curves; inactive means no such curve, though single readings can be large; an effect the other way counts as inactive or inconclusive.

Experiment [1] in a line: qHTS assay to identify small molecule agonists of the sonic hedgehog signaling (Shh) pathway (AID 1259368; calls by dose curve;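 further: NIH/3T3-derived 3T3Gli1-Luc cells carrying a stable Gli1-driven firefly luciferase reporter; series mostly up to about 92 µM; nearly all actives have a fitted effect of over 15% in size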). A digest of the protocol:
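Cells of a mouse NIH/3T3 clone stably expressing luciferase under the Gli1 transcriptional response element are exposed to test chemicals for 24 hr at 37 C. Pathway activation is detected as a rise in luminescence.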
For orientation: qHTS replaces the single test concentration by a dilution series.

Experiment [2] in a line: qHTS assay to identify small molecule antagonists of the sonic hedgehog signaling (Shh) pathway (AID 1259369; calls by dose curve; further: nearly all actives have a fitted effect of over 45% in size). The method, boiled down:
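Cells are plated and held 4hr at 37 C, compounds (DMSO) are pinned in, conditioned medium is added to stimulate the pathway, and after 24hr luciferase reagent is added for 30min before luminescence is read.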

Experiment [3] is described as follows: qHTS assay to identify small molecule agonists of the androgen receptor (AR) signaling pathway in the presence of an antagonist - cell viability counter screen (AID 1259379).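 Further: MDA-kb2 human breast cancer cells carrying an MMTV luciferase reporter; series mostly up to about 92 µM; nearly all actives have a fitted effect of over 25% in size.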 A digest of the protocol: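 Cytotoxicity is assessed by CellTiter-Fluor in MDA-kb2 cells carrying an MMTV-driven luciferase reporter. Cells receive 3.0uM nilutamide plus compounds at 15 concentrations and incubate 16 hr at 37C without CO2 before fluorescence reading.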

The nature of experiment [4]: qHTS assay to identify small molecule agonists of the estrogen receptor beta (ER-beta) signaling pathway - cell viability counter screen (AID 1259380). Further: nearly all actives have a fitted effect of over 30% in size. Further: potency means the concentration at half of the fitted maximal effect. The method, boiled down: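 Cytotoxicity is measured in parallel with the reporter screen: after 16 hr compound exposure at 37C and a 2 hr LiveBLAzer step, CellTiter-Glo is added to the same ER-beta-UAS-bla HEK293T wells and luminescence read after 30 min.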

For experiment [5], the target named is Estrogen receptor (Homo sapiens) (UniProt P03372). Kind of experiment: qHTS assay to identify small molecule agonists of the estrogen receptor alpha (ER-alpha) signaling pathway in the presence of an antagonist (AID 1259383; calls by dose curve; further: top concentration of the series differs between compounds; nearly all actives have a fitted effect of over 15% in size). A digest of the protocol:
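Agonist-mode confirmation in the presence of the ER antagonist ICI-182,780 at 10.0nM final. Breast-derived VM7Luc4E2 reporter cells were exposed to compounds for 22hr, and ERE-driven luciferase was quantified by luminescence.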

Experiment [6] deals with Thyrotropin receptor (Homo sapiens) (UniProt P16473). Kind of experiment: qHTS assay to identify small molecule antagonists of the thyroid stimulating hormone receptor (TSHR) signaling pathway (AID 1259385; calls by dose curve; further: nearly all actives have a fitted effect of over 20% in size). The method, boiled down:
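TSHR-HEK293 cells were plated and held 18 h at 37C/5% CO2, then given compound plus Ro20-1724 and stimulated with TSH at 1.5 ng/mL final. After 30 min at room temperature, cAMP was detected with cAMP-d2/anti-cAMP-cryptate (1 h) by fluorescence.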

Experiment [7] can be described thus: qHTS assay to identify small molecule agonists of the estrogen receptor alpha (ER-alpha) signaling pathway in the presence of an antagonist - cell viability counter screen (AID 1259386).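 Further: series mostly up to about 92 µM; cells exposed to compounds for 22 h at 37 °C before the viability read; nearly all actives have a fitted effect of over 30% in size.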 The method, boiled down: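 Cytotoxicity was measured in parallel with the ERE-luciferase agonist screen, in the same wells. The cells were VM7Luc4E2, which endogenously express ER-alpha, and treatment was with compounds plus 10.0nM ICI-182,780 for 22hr.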

The target in experiment [8] is Progesterone receptor (Homo sapiens) (UniProt P06401). Kind of experiment: qHTS assay to identify small molecule antagonists of the progesterone receptor (PR) signaling pathway (AID 1346795; active means well fitted inhibition curve with a large enough effect in the signal ratio in the repeat runs, not every such curve was filed as active; the % refers to the signal ratio). A digest of the protocol: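 After 6 hr plating at 37C in 2% stripped-serum medium, PR-UAS-bla HEK293T cells got compounds, then 1 nM R5020. Sixteen hours later, LiveBLAzer substrate was applied for 2 hr at room temperature and fluorescence was recorded.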
Chain of Progesterone receptor (Homo sapiens) (P06401 whole entry, looked up): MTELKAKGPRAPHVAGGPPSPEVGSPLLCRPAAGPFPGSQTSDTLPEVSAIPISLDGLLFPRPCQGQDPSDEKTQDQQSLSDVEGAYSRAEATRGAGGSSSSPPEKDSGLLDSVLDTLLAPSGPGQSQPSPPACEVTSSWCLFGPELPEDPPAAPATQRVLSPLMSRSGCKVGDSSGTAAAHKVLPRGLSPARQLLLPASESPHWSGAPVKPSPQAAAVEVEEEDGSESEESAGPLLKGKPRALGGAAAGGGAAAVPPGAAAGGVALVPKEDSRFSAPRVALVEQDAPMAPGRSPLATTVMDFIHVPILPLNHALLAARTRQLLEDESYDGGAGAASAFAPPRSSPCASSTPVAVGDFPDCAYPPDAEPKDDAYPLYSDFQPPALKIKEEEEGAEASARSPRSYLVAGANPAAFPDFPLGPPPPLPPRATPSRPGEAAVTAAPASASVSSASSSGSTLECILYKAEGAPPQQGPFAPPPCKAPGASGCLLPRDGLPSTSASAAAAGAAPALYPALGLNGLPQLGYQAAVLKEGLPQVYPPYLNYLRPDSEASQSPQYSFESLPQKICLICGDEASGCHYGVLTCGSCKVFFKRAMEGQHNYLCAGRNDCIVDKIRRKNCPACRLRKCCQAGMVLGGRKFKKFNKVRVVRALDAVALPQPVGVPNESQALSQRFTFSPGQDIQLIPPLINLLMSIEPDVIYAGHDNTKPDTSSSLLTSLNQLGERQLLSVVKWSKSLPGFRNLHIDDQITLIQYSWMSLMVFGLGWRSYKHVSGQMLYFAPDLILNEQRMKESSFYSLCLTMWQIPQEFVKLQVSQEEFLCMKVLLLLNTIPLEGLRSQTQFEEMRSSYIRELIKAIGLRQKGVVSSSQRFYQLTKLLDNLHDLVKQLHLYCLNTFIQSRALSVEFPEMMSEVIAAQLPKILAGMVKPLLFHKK

A short description of experiment [9]: qHTS assay to identify small molecule agonists of the progesterone receptor (PR) signaling pathway - cell viability counter screen (AID 1346799; calls by dose curve; further: nearly all actives have a fitted effect of over 45% in size; further: potency means the concentration at half of the fitted maximal effect). The method, boiled down: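 Viability was scored by ATP luminescence (CellTiter-Glo, 30 min, room temperature) in the same wells used for the reporter readout, after 16 hr compound exposure of PR-UAS-bla HEK293T cells.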

Experiment [10] can be described thus: qHTS assay to identify small molecule antagonists of the TGF-beta/Smad signaling pathway - cell viability counter screen (AID 1346824). Further: nearly all actives have a fitted effect of over 50% in size. The method, boiled down:
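SBE-bla HEK 293T cells were plated overnight at 37 C, then given compounds in DMSO plus TGF-beta1 (added as 0.25 ng/mL solution) for 5 hr. After the bla read, CellTiter-Glo was added to the same wells and luminescence read after 30 min at room temperature.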

The nature of experiment [11]: qHTS assay to identify small molecule agonists of the TGF-beta/Smad signaling pathway - cell viability counter screen (AID 1346829). Further: top concentration of the series differs between compounds; nearly all actives have a fitted effect of over 45% in size. A digest of the protocol: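 In parallel with the Smad reporter read, viability of HEK 293T cells stably carrying SBE-bla is quantified by ATP luminescence following 5 hr compound treatment.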
Experiment [12] deals with Thyrotropin-releasing hormone receptor (Homo sapiens) (UniProt P34981). Put plainly: qHTS assay to identify small molecule antagonists of the thyrotropin-releasing hormone receptor (TRHR) signaling pathway (AID 1346877; active means well fitted inhibition curve with a large enough effect in the repeat runs, not every such curve was filed as active; further: series mostly up to about 51 µM). A digest of the protocol:
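Antagonism is measured as suppression of the calcium response to 1 nM TRH in TRHR-HEK293 cells that have been dye-loaded for 2 h at 37 °C after overnight plating. Each compound is tested at 15 concentrations in triplicate.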

A short description of experiment [13]: qHTS assay to identify small molecule antagonists of the estrogen receptor beta (ER-beta) signaling pathway - cell viability counter screen (AID 1259382).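 Further: HEK293T cells carrying ER-beta-UAS-bla reporter stimulated with estradiol; series mostly up to about 92 µM; nearly all actives have a fitted effect of over 55% in size.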 The method, boiled down: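 Cytotoxicity counter screen multiplexed with the beta-lactamase antagonist assay: GripTite HEK293T ER-beta-bla cells were treated 16 hr with test chemicals in the presence of 1nM 17-beta-estradiol, and viability was measured by CellTiter-Glo.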

Experiment [14] can be described thus: qHTS assay to identify small molecule agonists or antagonists of the thyroid stimulating hormone receptor (TSHR) signaling pathway - wild type cell line counter screen (AID 1259384; calls by dose curve). The method, boiled down: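 Wild-type HEK293 cells were plated 18 h at 37 C/5% CO2, pin-dosed with compound plus Ro20-1724 medium, held 30 min at room temperature, then given cAMP-d2 and anti-cAMP-cryptate; fluorescence was read after 1 h. Fifteen concentrations, triplicate.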

In experiment [15] the target is Progesterone receptor (Homo sapiens) (UniProt P06401). Kind of experiment: qHTS assay to identify small molecule agonists of the progesterone receptor (PR) signaling pathway (AID 1346784; calls by dose curve; further: nearly all actives have a fitted effect of over 30% in size). The method, boiled down: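 The screen uses PR-UAS-bla HEK 293T cells in charcoal-stripped serum (2%). Compounds are applied for 16 hr at 37C after a 6 hr pre-incubation, and reporter activity is detected with a FRET beta-lactamase substrate after 2 hr at room temperature.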

The nature of experiment [16]: qHTS assay to identify small molecule antagonists of the progesterone receptor (PR) signaling pathway - cell viability counter screen (AID 1346798). Further: series mostly up to about 92 µM; nearly all actives have a fitted effect of over 50% in size. A digest of the protocol: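 Viability was determined by ATP-based luminescence (CellTiter-Glo) in PR-UAS-bla HEK293T cells cultured in 2% charcoal-stripped serum and incubated 16 hr with compounds under R5020 stimulation.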

Experiment [17] can be described thus: qHTS assay to identify small molecule agonists of the TGF-beta/Smad signaling pathway (AID 1346859; active means well fitted activation curve with a large enough effect in the signal ratio in the repeat runs, not every such curve was filed as active; the % refers to the signal ratio; further: series mostly up to about 77 µM). A digest of the protocol: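 Dual-wavelength fluorescence (460/530 nm emission) quantified beta-lactamase expression under the Smad binding element in HEK 293T cells following 5 hr compound treatment at 37 C.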
The target in experiment [18] is Androgen receptor (Homo sapiens) (UniProt P10275). Put plainly: qHTS assay to identify small molecule agonists of the androgen receptor (AR) signaling pathway in the presence of an antagonist (AID 1259381; calls by dose curve; further: nearly all actives have a fitted effect of over 15% in size). A digest of the protocol:
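Agonist-mode confirmation screen: human MDA-kb2 cells stably expressing luciferase under an MMTV promoter bearing AR and GR response elements, co-treated with 3.0uM nilutamide (final). Luminescence measured after 16hr compound incubation.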

Chain of Thyrotropin-releasing hormone receptor (Homo sapiens) (P34981 whole entry, looked up): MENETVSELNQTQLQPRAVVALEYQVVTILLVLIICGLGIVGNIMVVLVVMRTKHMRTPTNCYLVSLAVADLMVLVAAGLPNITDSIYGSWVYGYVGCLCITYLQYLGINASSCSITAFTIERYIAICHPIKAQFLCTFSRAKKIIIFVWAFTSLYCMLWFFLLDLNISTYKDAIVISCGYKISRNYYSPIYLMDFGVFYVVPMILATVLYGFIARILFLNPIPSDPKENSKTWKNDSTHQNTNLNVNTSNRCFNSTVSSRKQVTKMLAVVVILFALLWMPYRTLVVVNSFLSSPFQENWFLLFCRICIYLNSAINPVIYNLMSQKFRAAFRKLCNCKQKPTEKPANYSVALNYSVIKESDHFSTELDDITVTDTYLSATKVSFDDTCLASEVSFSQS
Chain of Thyrotropin receptor (Homo sapiens) (P16473 whole entry, looked up): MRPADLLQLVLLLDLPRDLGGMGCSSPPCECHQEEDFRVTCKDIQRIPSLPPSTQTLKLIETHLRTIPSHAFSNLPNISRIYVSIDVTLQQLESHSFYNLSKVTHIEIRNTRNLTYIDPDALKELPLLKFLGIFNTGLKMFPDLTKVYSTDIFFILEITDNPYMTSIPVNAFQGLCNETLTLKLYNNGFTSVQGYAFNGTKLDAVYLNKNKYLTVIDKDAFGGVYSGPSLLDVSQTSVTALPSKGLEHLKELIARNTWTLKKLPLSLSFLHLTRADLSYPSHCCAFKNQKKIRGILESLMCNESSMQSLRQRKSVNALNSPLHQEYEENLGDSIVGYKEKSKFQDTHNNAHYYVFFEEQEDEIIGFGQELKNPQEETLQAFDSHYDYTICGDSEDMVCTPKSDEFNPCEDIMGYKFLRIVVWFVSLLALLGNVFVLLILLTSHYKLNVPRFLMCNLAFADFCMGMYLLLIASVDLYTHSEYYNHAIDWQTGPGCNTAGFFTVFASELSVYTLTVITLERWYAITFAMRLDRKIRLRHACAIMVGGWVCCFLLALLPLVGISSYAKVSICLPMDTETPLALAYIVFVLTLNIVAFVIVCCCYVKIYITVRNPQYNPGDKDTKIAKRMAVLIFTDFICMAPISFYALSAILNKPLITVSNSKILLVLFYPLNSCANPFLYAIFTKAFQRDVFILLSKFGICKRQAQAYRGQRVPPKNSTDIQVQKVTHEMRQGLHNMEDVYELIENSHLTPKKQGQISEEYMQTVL
Chain of Estrogen receptor (Homo sapiens) (P03372 whole entry, looked up): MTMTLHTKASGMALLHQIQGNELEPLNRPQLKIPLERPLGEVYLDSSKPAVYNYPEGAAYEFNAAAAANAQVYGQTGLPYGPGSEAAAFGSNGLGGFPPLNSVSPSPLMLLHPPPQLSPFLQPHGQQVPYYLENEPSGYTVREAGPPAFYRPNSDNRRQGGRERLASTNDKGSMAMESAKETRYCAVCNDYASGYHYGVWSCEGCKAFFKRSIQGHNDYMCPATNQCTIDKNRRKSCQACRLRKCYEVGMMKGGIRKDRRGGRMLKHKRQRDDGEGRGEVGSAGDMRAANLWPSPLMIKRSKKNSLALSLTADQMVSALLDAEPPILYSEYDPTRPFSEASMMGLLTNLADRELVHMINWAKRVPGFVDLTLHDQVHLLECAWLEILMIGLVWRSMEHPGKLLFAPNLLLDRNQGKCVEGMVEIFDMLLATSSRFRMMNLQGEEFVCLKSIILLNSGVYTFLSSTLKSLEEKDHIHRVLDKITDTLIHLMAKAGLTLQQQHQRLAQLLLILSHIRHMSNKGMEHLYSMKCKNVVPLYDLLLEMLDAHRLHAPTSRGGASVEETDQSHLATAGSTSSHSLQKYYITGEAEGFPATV
Chain of Androgen receptor (Homo sapiens) (P10275 whole entry, looked up): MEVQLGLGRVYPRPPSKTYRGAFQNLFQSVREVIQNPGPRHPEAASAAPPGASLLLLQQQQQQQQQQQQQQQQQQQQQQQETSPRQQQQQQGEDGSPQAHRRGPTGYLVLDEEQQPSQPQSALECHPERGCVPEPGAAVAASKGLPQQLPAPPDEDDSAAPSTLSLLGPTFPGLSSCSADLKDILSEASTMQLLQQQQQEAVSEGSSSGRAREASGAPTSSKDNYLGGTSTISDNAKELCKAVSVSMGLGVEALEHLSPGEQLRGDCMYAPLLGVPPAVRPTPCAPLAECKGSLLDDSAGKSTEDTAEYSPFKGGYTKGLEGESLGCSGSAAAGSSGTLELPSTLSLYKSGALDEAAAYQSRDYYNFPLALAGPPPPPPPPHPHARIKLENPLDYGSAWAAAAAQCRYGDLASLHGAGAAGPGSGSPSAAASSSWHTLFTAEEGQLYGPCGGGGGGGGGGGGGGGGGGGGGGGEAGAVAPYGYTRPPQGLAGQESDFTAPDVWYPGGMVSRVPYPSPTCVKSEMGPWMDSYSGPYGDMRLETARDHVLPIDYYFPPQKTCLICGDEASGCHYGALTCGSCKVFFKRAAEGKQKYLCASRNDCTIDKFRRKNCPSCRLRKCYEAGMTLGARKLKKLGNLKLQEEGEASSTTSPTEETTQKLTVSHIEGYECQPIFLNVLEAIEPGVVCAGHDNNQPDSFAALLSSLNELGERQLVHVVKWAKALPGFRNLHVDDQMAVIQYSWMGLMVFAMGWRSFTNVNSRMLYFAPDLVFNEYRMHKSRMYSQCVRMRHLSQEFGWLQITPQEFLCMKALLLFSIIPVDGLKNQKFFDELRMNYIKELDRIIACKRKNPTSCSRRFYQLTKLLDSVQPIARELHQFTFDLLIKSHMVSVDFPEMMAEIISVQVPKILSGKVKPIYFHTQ

On to `CC(C)c1ccc2oc3nc(N)c(C(=O)O)cc3c(=O)c2c1`, for which the Potency result in [1], in [2], in experiment [3], in experiment [5], in experiment [6] and in experiment [8] was “inactive” in each case. The Potency entry in experiment [9] was “inactive”. Further, the Potency in [4] was 23.7 µM (active). The outcome in [7], in experiment [10], in experiment [11] and in [12] was inactive.

With `NC(=O)CCCCC1CCSS1` (stereo not given), the Potency entry in [1], in experiment [2], in [3], in experiment [13], in experiment [5] and in experiment [6] was “inactive” in each case. For the same compound, the Potency entry in experiment [15], in [8], in experiment [16] and in [9] was “inactive” in each case. The outcome in experiment [14], in [7], in experiment [10], in experiment [11], in experiment [17] and in experiment [12] was inactive.

Take `C1COCCO1`: the Potency entry in experiment [1], in experiment [2], in [3], in [18], in experiment [5] and in experiment [8] was “inactive” each time. For the same compound, the Potency entry in experiment [16] and in experiment [9] was “inactive” each time. Besides, the result in experiment [7], in experiment [10], in [11], in experiment [17] and in [12] was inactive.

On to `CCN1CCCC1CNC(=O)c1cc(S(N)(=O)=O)ccc1OC` (stereo not given), for which the Potency result in [1], in experiment [2], in experiment [3], in [18], in experiment [6] and in experiment [15] was “inactive” throughout. Moreover, the result in [14], in [10], in [11], in experiment [17] and in [12] was inactive.

For the compound `NC(=O)c1c(Cl)cccc1Cl`, the Potency result in experiment [1], in experiment [2], in [3], in experiment [4], in [13] and in experiment [5] was “inactive” in each case. The Potency entry in [6], in experiment [16] and in experiment [9] was “inactive” in each case. In addition, the compound was classed as inactive in experiment [14], in experiment [7], in [10], in experiment [11], in [17] and in experiment [12].

As for `COC(C(=O)O)c1ccccc1` (stereo not given), the Potency entry in experiment [1], in [2], in [3], in experiment [4], in [13] and in experiment [6] was “inactive” in each case. The Potency result in [8], in experiment [16] and in [9] was “inactive” in each case. For the same compound, the compound was classed as inactive in experiment [14], in [10], in [11] and in experiment [17].

Take `N[C@@H](CS)C(=O)O`: the Potency result in experiment [1], in [2], in [3], in [4], in experiment [13] and in [6] was “inactive” each time. In addition, the Potency result in [15], in experiment [8], in [16] and in [9] was “inactive” each time. Moreover, the compound was called inactive in [14], in [7], in experiment [11] and in [17].

In the case of `O=C(O)c1ccccc1-c1ccc(C(F)(F)F)cc1`, the Potency entry in experiment [1], in [2], in experiment [3], in [4], in [13] and in experiment [5] was “inactive” throughout. Moreover, the Potency entry in [6], in experiment [8], in experiment [16] and in [9] was “inactive” each time. Also, the call in experiment [14], in experiment [7], in experiment [10], in experiment [11], in experiment [17] and in experiment [12] was inactive.

For the compound `OCCCCCCO`, the Potency entry in [1], in [2] and in experiment [3] was “inactive” throughout. Moreover, the Potency is 55.1 µM (active) in experiment [4] and 19.6 µM (active) in [9]. Besides, the result in experiment [7], in [10], in [11], in [17] and in experiment [12] was inactive.

In the case of `C=CCSCC1Nc2cc(Cl)c(S(N)(=O)=O)cc2S(=O)(=O)N1` (stereo not given), the Potency entry in [1], in experiment [2], in experiment [3], in experiment [4], in experiment [13] and in experiment [6] was “inactive” throughout. Also, the Potency result in [15], in [8] and in [9] was “inactive” each time. In addition, the call in experiment [14], in experiment [7], in experiment [10], in [11], in experiment [17] and in experiment [12] was inactive.

(Values after PubChem BioAssay (Tox21).)
